Reference: PubChem BioAssay AID686979 (National Center for Advancing Translational Sciences (NCATS), 2013)
Out of some 420,000 compounds screened, about 50,000 (12%) were called active. Not shown: some 26% with an inconclusive outcome. Many of the other results were omitted from the sample, so actives are more common in it than they were. Values without a mark were called inactive. The call rests on the fitted dose curve; in most records, active means well fitted inhibition curve with a large enough effect; inconclusive means small, poorly fitted or top-dose-only effect; inactive means flat fitted curve, though single readings scatter.

Experiment: qHTS for Inhibitors of human tyrosyl-DNA phosphodiesterase 1 (TDP1): qHTS in cells in presence of CPT; further: nearly all actives have a fitted effect of over 55% in size
Settings: chicken DT40 Tdp1-/-;hTDP1 cells + 20 nM CPT, ATP luminescence, 48 h; series mostly up to 46.2 µM; activity change, negative = growth inhibition: at the top concentration
In short: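 Chicken DT40 Tdp1-/- cells complemented with human TDP1, 400 cells/well, exposed to compounds plus 20 nM camptothecin for at least 48 h at 37 C; viability read as ATP content by CellTiter-Glo luminescence.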
On the % scale 0 is the no-effect control and ±100 the full control effect; potency means the concentration at half of the fitted maximal effect.

| Compound | activity change, negative = growth inhibition [%] | Potency |
| --- | --- | --- |
| CN(C(=O)COC(=O)CNC(=O)C12CC3CC(CC(C3)C1)C2)c1ccccc1 | -8.7 | – |
| N#C/C=C(/c1ccc(F)cc1)N1CCOCC1 | -2.86 | – |
| O=C(NCCCn1ccnc1)c1ccccc1F | 12 | – |
| CC1(C)NC(=O)N(CC(=O)Nc2cc(C(F)(F)F)cc(C(F)(F)F)c2)C1=O | 10.7 | – |
| COc1ccc(S(=O)(=O)NCC(c2ccc(C)cc2)N2CCN(C)CC2)cc1OC (configuration not stated) | -12.4 | – |
| CC1(C)C2CCC1(CS(=O)(=O)NCCc1c[nH]c3ccccc13)C(=O)C2 (configuration not stated) | -2.02 | – |
| COc1ccc(-c2nnc(SCC(=O)Nc3cccnc3Cl)n2C)cc1 | -0.741 | – |
| CCOc1ccc(NC(=O)c2ccc(NC(=O)CN3C(=O)C(=O)N(CC(C)C)C3=O)cc2)cc1 | -28.5 | – |
| CCc1ccc(CN2C(=O)c3ccccc3C2C(=O)NCC2CCCO2)cc1 (configuration not stated) | 6.59 | – |
| Cc1ccc2oc(=O)c3cnn(CC(=O)N4CCN(c5ccccn5)CC4)c3c2c1 | -12.3 | – |
| CN(C(=O)CN1C(=O)NC(C)(CCc2ccccc2)C1=O)c1ccccc1 (configuration not stated) | 5.1 | – |
| CCN1CCc2nc3sc(C(=O)Nc4ccccc4OC(F)(F)F)c(N)c3cc2C1 | – | 16.4 µM (active) |
| CSc1ccc(Cl)c(C(=O)OCC(=O)N2CCNC2=O)c1 | -1.63 | – |
| Cc1ccc(CNS(=O)(=O)c2ccc(-c3cc(C(F)(F)F)on3)s2)cc1 | -20.9 | – |
| COCCCNC(=O)Cc1ccc(-n2c(C)nc3cccnc32)cc1 | -15.6 | – |
| N#Cc1c(-c2ccccc2)nc(SCc2cccc(C(F)(F)F)c2)[nH]c1=O | -0.969 | – |
| COc1ccccc1NC(=O)c1cc(Cl)nnc1Cl | -98.6 | – |
| CCC(C(=O)Nc1c(C)cccc1C)n1c(-c2cc(C)cs2)nc2ccccc21 (configuration not stated) | 0.528 | – |
| COc1ccccc1-n1c(SCC(=O)Nc2cccc(C(=O)O)c2)nnc1-c1ccccc1O | -3.19 | – |

| Compound | activity change, negative = growth inhibition [%] | Potency |
| --- | --- | --- |
| CCC(Cc1ccccc1)NC(=O)C1CCCCC1 (configuration not stated) | -15.5 | – |
| O=C(NCCN1CCOC1=O)C1CCC(=O)N(CCc2ccc(Cl)cc2)C1 (configuration not stated) | -3.33 | – |
| CC(NC(=O)C(C)(C)C)C(c1cccs1)N1CCN(Cc2ccccc2)CC1 (configuration not stated) | – | 20.6 µM (active) |
| Cc1ccccc1S(=O)(=O)N1[C@@H](c2cccc(Cl)c2)C(C(=O)OC(C)(C)C)=CC[C@H]1c1ccc(Cl)cc1 | – | 20.6 µM (active) |
| O=C(CNC(=O)c1cccs1)N/N=C/c1cccc(Br)c1 | -7.89 | – |
| O=S(=O)(c1ccc2nc(NCc3ccccc3Cl)ccc2c1)N1CCCCC1 | – | 10.3 µM (active) |
| c1ccc(CNc2ncncc2-c2cccnc2)cc1 | -1.78 | – |
| COc1cc(OC)c(C2C=C(C(=O)O)Nc3ncnn32)cc1OC (configuration not stated) | 0.986 | – |
| CCCC(C)NC(=O)C1CCN(C(=O)C2CC(=O)N(c3ccc(C)cc3)C2)CC1 (configuration not stated) | -3.56 | – |
| O=[N+]([O-])c1ccc2[nH]c3c(c2c1)CCCC3O (configuration not stated) | 2.97 | – |
| Cc1ccc(S(=O)(=O)N2CCN(C(=O)COC(=O)c3c(C)noc3C)CC2)c(C)c1 | -14.3 | – |
| Cc1cccc(NC(=O)CN2C(=O)c3ccccc3C2=O)c1C | 6.02 | – |
| Cc1ccc(NC(=O)C(C)OC(=O)Cc2c[nH]c3ccccc23)cc1S(=O)(=O)N1CCOCC1 (configuration not stated) | -26.8 | – |
| Cc1ccc(-c2nn(CC(C)(C)C)c3ncnc(N)c23)cc1 | – | 6.68 µM (active) |
| CCOc1cc(C2C(C(=O)Nc3ccc(OC)cc3)=C(C)Nc3nc(SC)nn32)ccc1O (configuration not stated) | -3.13 | – |
| CN(C)C(=O)c1ccc2c(c1)C1C3CCC(C3)C1C(c1ccccc1)N2 (configuration not stated) | – | 16.4 µM (active) |
| Cc1ccc(C)c(OCCC(=O)OCC(=O)N2CCN(c3ccccc3)CC2)c1 | -28 | – |
| CCCCc1nc(NCCN)c(C#N)c2c1CSC(C)(C)C2 | – | 20.6 µM (active) |
| Cc1cc(=O)oc2c1ccc1ccccc12 | -4.42 | – |

| Compound | activity change, negative = growth inhibition [%] | Potency |
| --- | --- | --- |
| COc1ccc(Cl)cc1NC(=O)c1sc2nc3c(cc2c1N)CN(C)CC3 | – | 23.1 µM (active) |
| Cc1ccc(CNC(=O)C(=O)c2cn(CC(=O)N3CCOCC3)c3ccccc23)cc1 | 6.23 | – |
| CC1CCN(CC(O)COc2ccc(C(=O)c3ccccc3)cc2)CC1 (configuration not stated) | -26.9 | – |
| C[C@H](NC(=O)c1ccccc1Cl)C(=O)OCCOc1cccc(Cl)c1 | -17.7 | – |
| CNc1ccc(-c2nc(-c3ccccc3C)no2)cc1[N+](=O)[O-] | -4.91 | – |
| CCOc1ccc(NCCC(=O)c2ccc3c(c2)OCO3)cc1 | – | 25.9 µM (active) |
| COc1ccc(C(=O)NC(Cc2ccc(OC(=O)c3ccc(OC)cc3)cc2)C(=O)O)cc1 (configuration not stated) | -1.18 | – |
| CCc1nc2c(=O)[nH]cnc2o1 | -2.41 | – |
| CN(C(=O)c1ccccn1)c1nnc(-c2ccccn2)s1 | 3.28 | – |
| C[C@@H](C(=O)N1CCNCC1)n1cc(CCC(=O)O)nn1 | -8.56 | – |
| O=C(NOCc1ccccc1)c1cccc([N+](=O)[O-])c1 | 9.86 | – |
| NC(=O)C1CCN(C(=O)c2ccc(F)c(S(=O)(=O)N3CCOCC3)c2)CC1 | 8.19 | – |
| CCC1CCCCN1C(=O)Cn1c(=O)n(CCCCCC(=O)NCc2ccccc2)c(=O)c2sccc21 (configuration not stated) | – | 16.4 µM (active) |
| O=CN1CCN(C(=O)c2ccc(Br)o2)CC1 | -0.819 | – |
| Cc1ccc(-n2c(C)nnc2SCC(=O)NC2CC2)cc1 | -4.64 | – |
| O=C(CSc1nnc(-c2ccccc2O)o1)NC1CCCCC1 | -22.7 | – |
| COCCNc1ccc(-c2n[nH]c(=O)c3ccccc23)cc1[N+](=O)[O-] | – | 14.6 µM (active) |
| O=C(Nc1cccc(NC(=O)c2ccccc2[N+](=O)[O-])c1)c1ccccc1Cl | -11.1 | – |
| COc1ccc(-c2noc(CN(C)S(=O)(=O)c3ccc(C)cc3)n2)cc1 | – | 16.4 µM (active) |
